# Measured values: ChEMBL document CHEMBL3988442, “University of Dundee, Small-Polar-MMV Screening Library” (2021)
# Legend:
# [1] = molecular target: T1, Aspartate--tRNA(Asp/Asn) ligase (Mycobacterium tuberculosis (strain ATCC 25618 / H37Rv)) (UniProt P9WFW3); experiment: Assay for Asp RNA synthetase-1 from Mycobacterium tuberculosis; format: functional; parameters: scale not given: direction of the effect not stated beside the values; settings: 30 µM; also: in the data most compounds retested in dose-response had high values
# T1 sequence (whole entry): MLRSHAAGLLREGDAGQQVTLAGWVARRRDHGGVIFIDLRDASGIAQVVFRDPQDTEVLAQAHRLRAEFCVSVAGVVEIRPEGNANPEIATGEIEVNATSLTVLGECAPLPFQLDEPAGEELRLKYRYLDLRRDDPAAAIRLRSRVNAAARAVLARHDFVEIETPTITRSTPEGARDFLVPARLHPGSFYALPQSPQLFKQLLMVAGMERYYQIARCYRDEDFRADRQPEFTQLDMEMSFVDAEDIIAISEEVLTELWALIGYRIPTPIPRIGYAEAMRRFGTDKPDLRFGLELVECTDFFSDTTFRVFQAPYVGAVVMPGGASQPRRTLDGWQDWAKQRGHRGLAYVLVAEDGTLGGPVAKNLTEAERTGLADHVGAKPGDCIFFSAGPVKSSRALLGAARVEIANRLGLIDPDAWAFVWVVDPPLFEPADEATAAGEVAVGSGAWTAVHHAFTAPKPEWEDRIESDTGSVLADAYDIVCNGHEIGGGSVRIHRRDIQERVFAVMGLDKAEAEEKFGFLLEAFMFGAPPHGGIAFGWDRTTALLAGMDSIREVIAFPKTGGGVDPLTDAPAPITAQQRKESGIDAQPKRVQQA
# [2] = molecular target: Shiga toxin 2 (Escherichia coli O157:H7) (UniProt P09385+P09386); experiment: E. coli 0.157:H7 Shiga Toxin SOP - stx2 screening assay; format: functional; parameters: scale not given: direction of the effect not stated beside the values; settings: 30 µM
Compound,Percent Effect [1] [%],Percent Effect [2] [%]
COc1ccccc1OCC(=O)NS(=O)(=O)c1ccc(Br)s1,2.43,-0.0881
CC(C(=O)N1CCCC1)N1CCC(c2nccn2CC2CCC2)CC1 (configuration not stated),-1.49,-1.48
c1ncn(CC2CN(Cc3noc(C4CC4)n3)CCO2)n1 (configuration not stated),0.367,-20.8
Cc1cccc(-c2noc(CN3CCc4nn(C)c(=O)cc4C3)n2)c1,47.9,-21.4
COc1cccc(CCNC(=O)CN2CCCC2c2noc(C)n2)c1 (configuration not stated),-0.962,22.4
Cn1ccnc1CN1CCN(Cc2ccccc2C#N)CC1,1.91,7.78
Cc1nc(C)n(CC2CCCN(c3ncnc4[nH]ccc34)C2)n1 (configuration not stated),-1.82,2.99
Cc1noc(CCCC(=O)NC(C)c2ccccn2)n1 (configuration not stated),-1.28,16
COCCNC(=O)[C@H]1C[C@@H]2CCN(Cc3ccoc3)C[C@H]2O1,3.35,-3.8
Cn1cccc1CNC(=O)N(CCO)C1CCCc2ccccc21 (configuration not stated),-1.95,-4.96
CCSCCNC(=O)C(c1cccc(C)c1)N(C)C (configuration not stated),0.569,-22.9
Cc1nc(C2CCCN(C(=O)CO)C2)cc(N2CCOCC2)n1 (configuration not stated),-4.78,17.9
CN(Cc1cncnc1)Cc1cn2c(n1)CN(C1CCOC1)CC2 (configuration not stated),7.69,-15.6
Cn1cc2c(n1)C(COCC1CC1)CN(Cc1ccccn1)C2 (configuration not stated),-2.25,9.17
CC(C)Oc1ccc(CNC(=O)CC(F)(F)F)cc1F,-4.64,33.4
Cn1cnnc1C1CCCN(C(=O)NCc2ccc3c(c2)OCO3)C1 (configuration not stated),-2.83,7.83
O=C(c1cccn1Cc1cccs1)N1CCCC1Cn1cccn1 (configuration not stated),-0.702,14.5
Cn1nnc2c1CCN(Cc1ccccc1)C2COCC1CC1 (configuration not stated),2.13,-19.5
O=C(Nc1cccc(CNCc2cccs2)c1)C1CCCC1,1.74,13
O=C(NCC(O)c1ccc(F)c(F)c1)c1cccnc1O (configuration not stated),2.78,-4.45
CN(C)C(=O)CN1C[C@@H]2CC[C@H](C1)N(Cc1cccc(Cl)c1Cl)C2,0.661,1.27
CN(C)C(=O)N1C[C@@H]2CCCO[C@@H]2[C@H](N(C)Cc2ccco2)C1,-1.32,-18.8
Cc1cc(N2CCC3(CCC(=O)N(CC4CC4)C3)CC2)nc(N)n1,-0.719,0.426
CN(Cc1ccccc1)C(=O)c1nc(S(C)(=O)=O)n2ccccc12,-4.08,20.9
COCCNC(=O)c1cc(S(=O)(=O)N2CCCCC2)cs1,0.21,-0.342
OC(CN(Cc1ccccc1)Cc1ccncc1)c1cccs1 (configuration not stated),-1.23,4.51

Compound,Percent Effect [1] [%],Percent Effect [2] [%]
Cc1noc(C)c1CN(C)CCC(=O)N1CCc2sccc2C1,5.92,-16
CN(C(=O)c1cc(Cl)c[nH]1)C1CCN(c2ccccn2)CC1,-6.49,1.72
CN1CCOC(CNCc2cccc(OCc3ccccn3)c2)C1 (configuration not stated),-8.22,-16.3
Cc1cccc(-n2cc(C(=O)N3CCCC(n4cccn4)C3)nn2)c1 (configuration not stated),1.99,-13.8
O=C(c1ccsc1)N1CCOC2(CCN(Cc3cccnc3)CC2)C1,0.932,-9.41
Cc1c(CN2CCCC(c3[nH]ncc3S(C)(=O)=O)C2)cnn1C (configuration not stated),-0.927,-23.4
CCOC(=O)CNC(=O)N1CCN(c2ncccn2)CC1,4.73,-21.7
CC1CCc2nc(O)c(C(=O)NCCN(C)C)cc2C1 (configuration not stated),-0.552,-8.38
Cc1nc(C)n(CC2CCCN(Cc3nnc(-c4ccco4)o3)C2)n1 (configuration not stated),-2.25,-19.8
COCCN(C)C(=O)Cn1cccc(OC)c1=O,49.9,-42.8
Cc1cc(CN2CCN(C(=O)CCc3cccc(F)c3F)CC2)on1,-2.44,-2.21
CC(C)CC(=O)N1CCCn2cnc(CN3CCCC3=O)c2C1,-3.68,-15.8
CCN1CCN(Cc2ccnc(-c3cccnc3)n2)CC1,-0.64,-13.1
Cc1ccccc1C(=O)Nc1cnn(CC(=O)NC2CCCC2)c1,2.07,-6.1
c1ncc(Nc2nccc(C3CCCCN3CC3CCCCC3)n2)cn1 (configuration not stated),0.28,-0.91
CCc1nc(C2CCCN2CCn2cncn2)no1 (configuration not stated),0.0232,-0.231
Cn1cc(CCNC(=O)NC2CCS(=O)(=O)C2)cn1 (configuration not stated),2.01,-8.38
CN(Cc1cccc(F)c1)C(=O)CN1CCCCC1Cn1cncn1 (configuration not stated),5.47,-9.64
CC(O)CN1CCN(C(=O)c2ccc(Cn3cccc3)cc2)CC1 (configuration not stated),11,19.4
O=C(c1cn(-c2cc(N3CCSCC3)ncn2)cn1)N1CCSCC1,-8.02,1.44
O=C(c1cnco1)N1C[C@@H]2CC[C@H](Oc3cccc(F)c3)[C@@H]2C1,-3.5,-73.9
Cc1nc(CN(C)C2CCN(CCCOc3ccccc3)C2)no1 (configuration not stated),2.8,-39.6
CCN(Cc1ccc2c(c1)OCCO2)S(=O)(=O)N(C)C(C)C,-0.607,9.34
Cc1noc(C)c1-c1cnc(CC2CCN(C(=O)c3cc[nH]n3)C2)cn1 (configuration not stated),4.09,7.65
CC(C)c1nn(C)c(Cl)c1CNC1CCOc2ccccc21 (configuration not stated),1.57,27.5
